Results taken from PubChem BioAssay AID743320 (Broad Institute, 2014).
Measured potencies and affinities stand elsewhere. The source made the active and inactive calls.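 How the source made its calls: active means signal drop whose fitted half-maximal potency is at most twice the top valid dose tested; inconclusive means flat curve inhibiting 30 to 70 percent, or a poor fit; inactive means the rest.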

target: Endoplasmic reticulum aminopeptidase 2 (Homo sapiens) (UniProt Q6P179); assay: ERAP2 aminopeptidase inhibitors, dose response, selectivity assay for selective ERAP1 modulator project, biochemical, fluorescence plate reader, cherry-picked, set 2 (AID 743320); conditions: recombinant ERAP2, Arg-AMC fluorescence, 1 h; series mostly up to 11 µM; activity change, negative = inhibition: at the top concentration
Sequence (Q6P179 whole entry, looked up): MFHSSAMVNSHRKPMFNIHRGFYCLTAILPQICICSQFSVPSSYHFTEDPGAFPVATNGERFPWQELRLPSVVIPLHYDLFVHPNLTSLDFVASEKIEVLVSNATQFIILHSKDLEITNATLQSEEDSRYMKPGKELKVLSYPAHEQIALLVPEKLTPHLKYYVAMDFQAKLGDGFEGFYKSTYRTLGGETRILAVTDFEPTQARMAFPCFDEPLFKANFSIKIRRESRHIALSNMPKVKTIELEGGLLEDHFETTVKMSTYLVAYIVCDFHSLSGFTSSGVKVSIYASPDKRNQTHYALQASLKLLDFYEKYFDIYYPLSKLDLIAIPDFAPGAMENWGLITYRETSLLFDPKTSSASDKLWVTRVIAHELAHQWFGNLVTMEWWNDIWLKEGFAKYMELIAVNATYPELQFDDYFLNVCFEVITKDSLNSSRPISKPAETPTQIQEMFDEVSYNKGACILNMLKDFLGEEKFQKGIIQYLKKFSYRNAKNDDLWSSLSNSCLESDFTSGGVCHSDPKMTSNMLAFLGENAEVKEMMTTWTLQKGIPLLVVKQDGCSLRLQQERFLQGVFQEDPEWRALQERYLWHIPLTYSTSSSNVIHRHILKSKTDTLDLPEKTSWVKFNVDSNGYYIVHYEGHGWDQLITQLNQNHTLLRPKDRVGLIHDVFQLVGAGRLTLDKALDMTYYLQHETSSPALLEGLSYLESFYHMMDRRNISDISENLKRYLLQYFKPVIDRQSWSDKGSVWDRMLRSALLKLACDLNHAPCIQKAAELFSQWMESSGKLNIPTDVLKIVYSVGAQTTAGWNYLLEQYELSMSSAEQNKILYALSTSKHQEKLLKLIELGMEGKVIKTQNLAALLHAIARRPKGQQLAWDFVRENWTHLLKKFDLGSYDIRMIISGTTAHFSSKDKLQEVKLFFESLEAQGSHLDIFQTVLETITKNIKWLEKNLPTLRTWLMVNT

SMILES	activity change, negative = inhibition
Cc1cc(=O)oc2cc(OCC(=O)N3CCN(C(C)c4ccccc4)CC3)c(Cl)cc12 (stereo not drawn)	461% (inactive)
N#Cc1c(N2CCNCC2)nc(-c2ccco2)c2c1CCCC2	31.3% (inactive)
CCN(CCCl)c1cc(CN(C)C)cc(NC(=O)c2ccc(C(=O)Nc3cc(CN(C)C)cc(N(CC)CCCl)c3)cc2)c1	-8.9% (inactive)
